# Hits are enriched below; roughly 1.3% of the tested compounds scored in any of these assays.
# MEP2-GFP yeast: modulators of TOR pathway MEP2-GFP in S. cerevisiae; S. cerevisiae MEP2-GFP strain, flow cytometry GFP, 3 h; 100% = DMSO control level; GFP response vs DMSO, % at 10 µM; hit rate 0.51% among 330,000; AID 2016;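 active = GFP response versus DMSO above a set limit, roughly screen mean plus 3 SD, cut at about 180% in these data; inconclusive = fewer than 70 cells counted for a yeast strain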;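 also: median GFP fluorescence of the barcode-gated MEP2-GFP cells per well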
# RPL19A TOR yeast: yeast TOR pathway RPL19A-GFP modulation. S. cerevisiae RPL19A-GFP strain, flow cytometry, 3 h; stronger effect = lower value. percent response vs DMSO, % at 10 µM. hit rate 0.3% among 330,000. AID 2025;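 active = percent response vs DMSO below 50%; inconclusive = fewer than 70 events counted for the yeast strain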;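 also: median channel GFP fluorescence of the barcoded RPL19A-GFP strain; ratio of sample median GFP to plate DMSO average so 100% = DMSO; lower means less RPL19A-GFP as with rapamycin TOR inhibition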
# AGP1 TOR yeast: yeast TOR pathway AGP1-GFP modulation; S. cerevisiae AGP1-GFP multiplex flow cytometry, 3 h; GFP as percent of DMSO wells; GFP response vs DMSO, % at 10 µM; hit rate 0.02% among 320,000; AID 2066;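 active = GFP response relative to DMSO above a set limit, near screen average plus 3 SD, cut at about 150% in these data; inconclusive = fewer than 70 cells counted for the yeast strain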;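 also: median GFP channel fluorescence of the gated AGP1 strain per well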
# LAP4 TOR yeast: modulators of TOR pathway LAP4-GFP in S. cerevisiae; S. cerevisiae LAP4-GFP multiplex, flow cytometry GFP, 3 h; median GFP as percent of DMSO wells; GFP response vs DMSO, % at 10 µM; hit rate 0.34% among 320,000; AID 2023;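 active = GFP response vs DMSO above a set limit, about the screen mean plus 3 SD, cut at about 150% in these data; inconclusive = under 70 cell events counted for the yeast strain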
# CIT2 TOR yeast: alters CIT2-GFP fluorescence in TOR pathway yeast screen | GFP response vs DMSO, % at 10 µM | S. cerevisiae CIT2-GFP strain, flow cytometry, 3 h; 100 means same as DMSO wells | hit rate 0.065% among 320,000 | AID 2029;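 active = GFP response relative to DMSO above a set limit, near the screen mean plus 3 SD, cut at about 150% in these data; inconclusive = Fewer than 70 cells measured for a yeast strain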;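 also: ratio of well median GFP fluorescence to mean of DMSO wells on the plate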
# Efflux pump inh: inhibitors of Candida antifungal efflux pumps expressed in yeast | S. cerevisiae Candida pump triplex, Nile Red efflux | inhibition, % at 10 µM | hit rate 0.44% among 330,000 | AID 485275;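 active = plate passing quality check with inhibition over a set limit, or well fluorescence over plate mean plus 4 SD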;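 also: Nile Red retained in pooled yeast measured as flow cytometry median fluorescence; 0% = buffer negative control and 100% = Enniatin B positive control; higher means more Nile Red kept so more efflux inhibition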
# Active calls of the source: *; ? = inconclusive; . = not tested or not shown; [ ] = remark or other dose.
SMILES,MEP2-GFP yeast,RPL19A TOR yeast,AGP1 TOR yeast,LAP4 TOR yeast,CIT2 TOR yeast,Efflux pump inh
O=C1c2ccccc2CCC12N=NCC2c1ccccc1 (configuration not stated),246*[may fluoresce violet],14*[may fluoresce violet],?,133,?,0
COc1ccc(C2C3=C(CCCC3=O)N(CC(=O)O)C3=C2C(=O)CCC3)cc1Cl,502*,46*,148,126,130,0
COC(=O)C[C@H]1c2cc(F)ccc2S(=O)(=O)N1c1ccc(N(C)C)cc1,92,97,86,123,95,0
C/C(CCC12CC3CC(CC(C3)C1)C2)=N\NC(N)=S,96,95,133,184*,95,0
C[C@H](NS(=O)(=O)c1ccc2c(c1)OCCCO2)C(=O)N1CCN(c2ccc(F)cc2)CC1,93,92,95,101,91,0
O=C(Nc1c(F)cccc1F)c1ccc(-n2cncn2)nc1,233*[may fluoresce violet],64,25,68,?,0
COc1ccc(S(=O)(=O)Nc2ccc(S(=O)(=O)Nc3nccs3)cc2)cc1,94,100,99,96,101,0
CC(=O)c1sc2nc(C)c3c(c2c1N)CCCC3,96,69,107,167*,55,0
CN(C)c1ccc(N=Cc2nc(-c3ccccc3)oc2OC(=O)c2cccc(Br)c2)cc1,109,102,97,98,106,1
CCC(Sc1nc(=O)cc(N)n1-c1ccccc1)C(=O)Nc1cc(C)on1 (configuration not stated),385*,77,162*,183*,125,0
CC(C)n1c(SCC(=O)N2CCCCC2)nc2c1c(=O)n(C)c(=O)n2C,305*[may fluoresce violet],54,21,87,?,0
O=C1c2ccccc2C(=O)c2c([N+](=O)[O-])ccc(O)c21,135,92,83,154*,101,0
COc1ccc2nc(/C=N/NC(=O)CCNC(=O)OC(C)(C)C)ccc2c1,105,104,108,106,101,0
Cc1ccc(NC(=O)c2ccc(NCCc3ccccc3)c([N+](=O)[O-])c2)cc1F,106,94,97,106,104,0
Cc1ccc(NC(=S)NC(=O)Cc2ccccc2)c(O)c1,107,101,94,100,105,0
COC(=O)c1cc(CNC(=O)Cc2ccsc2)ccc1OC,298*[may fluoresce violet],59,84,97,?,0
CCn1cc(C(=O)NN)c(=O)c2cc(F)c(N3CCOCC3)cc21,114,104,98,106,100,0
N#CCOc1ccccc1/C=C/c1nc2ccccc2c(=O)[nH]1,243*[may fluoresce violet],24*[may fluoresce violet],?,61,?,0
CCCc1nnc(SCC(=O)N2CCCC2)n1CC1CCCO1 (configuration not stated),108,92,.,101,91,0
Cc1ccc(C(=O)N/N=C/c2ccc([N+](=O)[O-])s2)cc1,102,101,92,106,90,0
COC(=O)c1cccc(-n2c(CCC(=O)O)ccc2-c2cccs2)c1,95,95,99,157*,84,0
CCOC(=O)/C(C#N)=N/Nc1ccccc1C(=O)O,108,109,106,101,105,0
CCCC(c1nnnn1CCOC)N1CCN(Cc2ccccc2)CC1 (configuration not stated),109,100,107,95,92,0
Cc1ccc(S(=O)(=O)c2cc3c(=O)n4ccccc4nc3n(CCCN3CCOCC3)c2=N)cc1C,136,41*[may fluoresce violet],?,86,?,0
CC(NC(=O)c1ccccc1)c1nc2ccccc2n1Cc1ccccc1F (configuration not stated),293*[may fluoresce violet],16*[may fluoresce violet],?,71,?,0
c1ccc(CCNc2cnccn2)cc1,190*[may fluoresce violet],65,?,70,?,0
CN(CCc1ccccc1)C1CCCN(C(=O)Cn2cccn2)C1 (configuration not stated),103,103,102,115,104,0
C#CCOCCOCCOCCNc1nc(N2CCN(C(=O)CCCCCCCCCCNC(=O)[C@H](CO)n3cc(CCCCCN)nn3)CC2)nc(N2CCN(C(=O)CCCCCCCCCCNC(=O)[C@H](CCCN=C(N)N)n3cc(C[C@@H](C)CC)nn3)CC2)n1,97,72,98,162*,94,0

# Compound activity deposited in PubChem by NMMLSC.
